Assay results from ChEMBL document CHEMBL3988442, “University of Dundee, Small-Polar-MMV Screening Library” (2021).
In all, about 48,000 compounds went through this assay and about 13,000 (27%) showed an effect of 50% or more. This is one part of the list.

Tested on: Wolbachia pipientis
Test: Anti-Wolbachia Cell-Based Screen
Format: functional
Design: scale not given: in the data most compounds retested in dose-response had high values
Conditions: 5 µM

| SMILES | Percent Effect |
| --- | --- |
| COc1ccsc1C(=O)NC1CCN(c2cccc(F)c2)CC1 | 98.27% |
| COc1ccc(CN(C)[C@@H]2CN(C(=O)c3ccccc3)C[C@H]2O)cc1 | 114.6% |
| Cc1oc(-c2ccsc2)nc1CN1CC[C@@H]2CCCC[C@H]2C1 | 16.57% |
| CCN(CC)[C@@H]1CN(Cc2ccc(C)o2)[C@@H]2CCCO[C@H]12 | -8.708% |
| Cc1ccc(CN2CCCC3(CCCN3S(C)(=O)=O)C2)s1.O=C(O)C(F)(F)F (stereo unspecified) | 2.867% |
| CCc1ccc(NC(=O)CC2Cn3ncnc3NC2=O)cc1 (stereo unspecified) | 123.1% |
| COc1ccc(CC(=O)N2CC[C@@]3(O)CCNC[C@H]3C2)c(OC)c1 | -12.62% |
| CC(NCCn1c(=O)oc2ccccc21)c1ccccn1 (stereo unspecified) | -1.92% |
| Cc1nc2cc(-c3nccn3C)nn2c(N2CCCC(O)C2)c1C.Cl (stereo unspecified) | 80.29% |
| CCN(Cc1cccc(C)c1)Cc1nc2c(cnn2C)c(=O)[nH]1 | 145.1% |
| CN(CC1(C)COC1)C(=O)c1cc(-c2ccn(C)n2)nc2ccccc12 | 106.6% |
| Cc1nn(CC(=O)NCc2cc3n(n2)CCCN(CC(C)C)C3)cc1Cl | -2.88% |
| Cn1cc(CN2CCCn3cnc(COCc4ccco4)c3C2)cn1 | -8.432% |
| Cc1nccc(-c2cccc(NCC(=O)N3CCCCCCC3)c2)n1 | 4.13% |
| Cc1nc(O)cc(CCNC(=O)C2CC(=O)N(CC(C)C)C2)n1 (stereo unspecified) | -0.9354% |
| Cc1cc(-c2cc(F)ccc2C(=O)O)nc(C2CCCCN2C(C)C)n1 (stereo unspecified) | 125.8% |
| O=c1cc(CN2CCCC(CCc3c(F)cccc3F)C2)[nH]c(=O)[nH]1 (stereo unspecified) | -9.358% |
| O=C1N(c2ccccc2)C[C@H]2CN(C3CCC3)CCN12 | -7.27% |
| Cc1occc1C(=O)Nc1cc(N2CCNC2=O)ccc1Cl | -16.86% |
| CN(C)CCNC(=O)c1ccc(OC2CCN(C(=O)CO)CC2)c(Cl)c1 | 12.3% |
| O=C(CN1C(=O)CCNC1=O)N1CCC2(CCc3ccccc32)CC1 | -1.469% |
| CC(CCc1ccco1)NC(=O)Nc1cc(C(F)(F)F)c[nH]c1=O (stereo unspecified) | -5.295% |

| SMILES | Percent Effect |
| --- | --- |
| O=C(c1ccsc1)N1CC(c2nc(-c3ccc[nH]c3=O)no2)C1 | -1.062% |
| CCc1ccc(CN2CCC3(CC(C(=O)NCC(C)C)=NO3)C2)o1 (stereo unspecified) | 102% |
| COc1cc(C(=O)O)cc(I)c1OCC(=O)NCCc1ccccc1 | 109.3% |
| CC(C)(O)c1cc(CC2(NCc3ccccc3Cl)COC2)no1 | -20.02% |
| CCOC(=O)N1CCN(CC(=O)Nc2nnc(C)s2)CC1 | -13.53% |
| CN1CC(Nc2nc3c(cnn3C(C)(C)C)c(=O)[nH]2)CCC1=O (stereo unspecified) | 10.78% |
| Cn1cc(CCCNC(=O)NC2CCN(c3ccccc3)C2=O)cn1 (stereo unspecified) | 20.77% |
| Cc1ccc2c(c1)OC(C)CN2C(=O)c1c[nH]c(C)cc1=O (stereo unspecified) | 100.7% |
| COc1ccc(CN2CCc3c(nc(-c4ccccn4)[nH]c3=O)C2)cc1 | 130.9% |
| CCOC(=O)c1sc(NC(=O)CN(C)S(C)(=O)=O)c(C#N)c1C | 0.9217% |
| Cc1ccc(CN2CCCC3(COCCN(Cc4c[nH]nn4)C3)C2)o1.O=C(O)C(F)(F)F.O=C(O)C(F)(F)F (stereo unspecified) | -14.33% |
| Cc1nc(C2CCCN(C(=O)c3cc(Cl)c[nH]3)C2)no1 (stereo unspecified) | 0.9971% |
| CC(C)(C)c1ccn(C2(C(=O)O)CCN(c3nccc(N)n3)CC2)n1 | -5.25% |
| CCCc1nnc(N2CCN(C3CCCC3)CC2)o1 | -0.2431% |
| CNC(=O)N1CC[C@@H]2CN(Cc3cccc(Cl)c3)S(=O)(=O)[C@@H]2CC1 | -6.007% |
| O=C(CCc1cscn1)NS(=O)(=O)c1ccc2ccccc2c1 | 3.955% |
| CSc1ccccc1C(=O)NCc1cc2n(n1)CCCN(CC(C)C)C2 | -7.136% |
| COc1cccc(CC2(C(=O)O)CCN(c3nccs3)CC2)c1 | 5.275% |
| Cc1n[nH]c(C)c1NC(=O)CN1CCCC1c1noc(C2CC2)n1 (stereo unspecified) | 90.47% |
| CCn1cnnc1CNC(=O)c1cc(Cl)ccc1OC | 2.71% |
| O=C1O[C@@H]2CN(Cc3cc4ccccc4s3)C[C@@H]2N1Cc1ccccn1 | 7.899% |
| Cc1ocnc1C(=O)N(C)[C@@H]1CCC[C@@H](N2CCCC2)[C@@H]1O | 115.9% |

| SMILES | Percent Effect |
| --- | --- |
| Cc1noc(CN2CCCC(Cn3nc(C)nc3C)C2)n1 (stereo unspecified) | 104.9% |
| CS(=O)(=O)c1cccc(C(N)c2ccc(F)c(F)c2)c1.Cl (stereo unspecified) | -2.394% |
| CN1CCCC(c2cncc(C(=O)NCc3ccccc3Cl)n2)C1.O=CO (stereo unspecified) | 120.9% |
| O=C(NCC(Cc1cccc(F)c1)n1cccc1)C1CC1 (stereo unspecified) | 6.756% |
| CN(C)C(C(=O)N1CCCN(C(=O)C2CCC2)CC1)c1ccccc1F (stereo unspecified) | -11.1% |
| COc1c(C2CCCN2C(=O)c2ccnc(C)n2)c(C)nn1C (stereo unspecified) | 135.1% |
| COc1cc2c(c(OC)c1OC)CCN(CCN1CCCCC1)CC2 | 112.9% |
| COc1cccc(C(=O)NS(=O)(=O)c2cccc(C#N)c2)c1OC | -1.089% |
| CN1CCC(N2CCC[C@H]2c2nc(-c3cncnc3N)no2)CC1 | -6.986% |
| Cc1cnn(CC(C)NCc2csc(-c3ccsc3)n2)c1 (stereo unspecified) | 2.803% |
| CN(C)c1nccc(C2CN(c3cnccn3)CCO2)n1 (stereo unspecified) | 85.29% |
| COCc1cccc(C(=O)N2CCCCC2c2nccs2)c1 (stereo unspecified) | 13.03% |
| O=C(NC[C@H]1OC[C@@H]2CCN(Cc3ccco3)C[C@@H]21)c1ccnnc1.O=C(O)C(F)(F)F | 121% |
| CCN(CC(=O)Nc1c(C)nn(C)c1C)CC(O)c1ccc(C)cc1 (stereo unspecified) | 2.184% |
| Cc1cc(NCCO)nc(N2CCC(Cc3ccccc3)CC2)c1C#N.O=C(O)C(=O)O | -4.494% |
| COCCN1C[C@H]2CN(C(=O)NCc3ccccc3)CCN2C1=O | 8.785% |
| COC(=O)C(CNC(=O)Nc1nncs1)Cc1ccc(F)cc1 (stereo unspecified) | 5.054% |
| O=C(O)C(F)(F)F.O=C(O)C(F)(F)F.O=C(O)C(F)(F)F.c1cc(CN2C[C@@H]3OCCN(CCN4CCCC4)[C@@H]3C2)co1 | -5.454% |
| CC(C)NC(=O)C(C(C)C)n1cnc2cc(F)c(F)cc21 (stereo unspecified) | -2.583% |
| Cc1ccc(N2Cc3nc(=O)[nH]n3C2=O)cc1 | -1.797% |
| O=C(NCc1ccco1)[C@H]1C[C@@H]2CCN(c3nncs3)C[C@H]2O1.O=C(O)C(F)(F)F | 106% |
| O=C(c1ccc2c(c1)OCCCO2)N1CCCCC1C1OCCO1 (stereo unspecified) | -8.172% |
